Laboratory results from the supplement of paper PMC10849652.
Targets with a hit are over-represented here; the source holds about 8,800 in all. About 0.5% of all pairs of compound and target were hits.

Assays:
Assay in all cases: log2 fold change, soluble protein after heating vs DMSO (PISA); higher = thermal stabilisation; K562 lysate, 10 uM; active = over 0.2 and 3.5 SD of the protein, either way, in both replicates (recomputed)
[1] = compound: C1=CC=C(C=C1)[C@H](COC2=CC3=C(C=C2)NC(=O)N3)NC(=O)C4=CC=CN(C4=O)CC5=CC(=C(C=C5)F)F
Outline: (§1)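 K562 pellets were dounce-homogenised in PBS pH 7.4 with 1 mM MgCl2, and the crude extract at 1 mg/mL protein was treated with 10 μM compound for 30 min. Aliquots were heated for 3 min across 48°C-58°C, pooled, and brought to 0.5% NP-40 at 4°C; soluble protein was the supernatant after 21,000xg for 90 min. Soluble protein was quantified by TMTpro 16plex LC-MS/MS with channel sums equalised, and reported as log2 fold change in thermal stability against DMSO controls, with values from duplicates.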

[2] = compound: CC1=C(SC2=C1C(=N[C@H](C3=NN=C(N32)C)CC(=O)N)C4=CC=C(C=C4)Cl)C
Outline: as §1

[3] = compound: CC1=C2C(=CC=C1)N=C(N(C2=O)C3=CC=CC=C3C)CN4C=NC5=C(N=CN=C54)N
Outline: as §1

[4] = compound: Cc1sc2c(c1C)C(c1ccc(Cl)cc1)=N[C@@H](CC(=O)OC(C)(C)C)c1nnc(C)n1-2
Outline: as §1

[5] = compound: c1ccc([C@@H]2C[C@H]2NC2CCNCC2)cc1
Outline: as §1

Measured: log2 fold change

GLUD2 (UniProt P49448)
Chain of UniProt P49448 (P49448 whole entry, looked up): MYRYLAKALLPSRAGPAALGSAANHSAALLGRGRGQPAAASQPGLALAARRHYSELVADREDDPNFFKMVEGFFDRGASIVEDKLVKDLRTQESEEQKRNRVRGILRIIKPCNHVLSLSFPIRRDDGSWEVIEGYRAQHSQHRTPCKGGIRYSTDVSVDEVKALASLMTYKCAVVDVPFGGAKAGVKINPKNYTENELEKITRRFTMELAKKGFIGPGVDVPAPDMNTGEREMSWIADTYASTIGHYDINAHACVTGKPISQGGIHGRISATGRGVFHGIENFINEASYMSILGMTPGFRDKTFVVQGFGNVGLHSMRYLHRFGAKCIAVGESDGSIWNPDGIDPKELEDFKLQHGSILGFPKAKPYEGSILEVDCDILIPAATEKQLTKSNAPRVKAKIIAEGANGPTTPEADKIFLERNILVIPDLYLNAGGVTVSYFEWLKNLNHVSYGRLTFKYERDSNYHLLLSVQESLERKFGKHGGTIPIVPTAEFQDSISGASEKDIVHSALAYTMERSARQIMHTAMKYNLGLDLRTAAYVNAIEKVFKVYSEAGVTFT
inactive: [1] -0.001 | [2] 0.031 | [3] 0.265 | [4] 0.019 | [5] 0.022

INTS7 (UniProt Q9NVH2)
Chain of UniProt Q9NVH2 (Q9NVH2 whole entry, looked up): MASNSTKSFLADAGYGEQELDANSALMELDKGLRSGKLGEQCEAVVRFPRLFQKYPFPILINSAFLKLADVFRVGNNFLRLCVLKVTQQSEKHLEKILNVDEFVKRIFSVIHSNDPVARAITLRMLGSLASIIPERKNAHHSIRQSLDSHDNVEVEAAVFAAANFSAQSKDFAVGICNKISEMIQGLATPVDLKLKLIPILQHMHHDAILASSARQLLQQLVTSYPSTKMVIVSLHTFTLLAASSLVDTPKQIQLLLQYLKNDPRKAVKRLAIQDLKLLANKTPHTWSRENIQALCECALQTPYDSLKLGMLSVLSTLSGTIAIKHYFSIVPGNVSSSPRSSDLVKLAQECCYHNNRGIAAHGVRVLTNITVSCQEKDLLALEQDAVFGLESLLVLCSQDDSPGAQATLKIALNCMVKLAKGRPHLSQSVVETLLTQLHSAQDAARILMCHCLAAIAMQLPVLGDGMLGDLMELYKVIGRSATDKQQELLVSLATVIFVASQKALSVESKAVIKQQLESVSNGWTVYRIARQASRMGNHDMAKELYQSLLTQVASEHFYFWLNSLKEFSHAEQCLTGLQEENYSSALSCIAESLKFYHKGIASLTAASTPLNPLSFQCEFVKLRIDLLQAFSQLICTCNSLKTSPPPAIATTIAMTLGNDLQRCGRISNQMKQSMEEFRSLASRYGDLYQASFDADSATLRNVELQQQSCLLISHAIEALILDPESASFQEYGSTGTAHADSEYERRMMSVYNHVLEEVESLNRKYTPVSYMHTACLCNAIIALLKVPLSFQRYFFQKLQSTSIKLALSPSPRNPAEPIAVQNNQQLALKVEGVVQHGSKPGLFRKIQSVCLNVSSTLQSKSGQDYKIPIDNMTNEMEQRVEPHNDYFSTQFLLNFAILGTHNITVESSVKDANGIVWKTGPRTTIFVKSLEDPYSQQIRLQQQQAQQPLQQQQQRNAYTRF
inactive: [1] -0.06 | [2] 0.007 | [3] 0.016 | [4] 0.009 | [5] -0.001

GSK3B isoform 2 (UniProt P49841)
Chain of UniProt P49841 (P49841 whole entry, looked up): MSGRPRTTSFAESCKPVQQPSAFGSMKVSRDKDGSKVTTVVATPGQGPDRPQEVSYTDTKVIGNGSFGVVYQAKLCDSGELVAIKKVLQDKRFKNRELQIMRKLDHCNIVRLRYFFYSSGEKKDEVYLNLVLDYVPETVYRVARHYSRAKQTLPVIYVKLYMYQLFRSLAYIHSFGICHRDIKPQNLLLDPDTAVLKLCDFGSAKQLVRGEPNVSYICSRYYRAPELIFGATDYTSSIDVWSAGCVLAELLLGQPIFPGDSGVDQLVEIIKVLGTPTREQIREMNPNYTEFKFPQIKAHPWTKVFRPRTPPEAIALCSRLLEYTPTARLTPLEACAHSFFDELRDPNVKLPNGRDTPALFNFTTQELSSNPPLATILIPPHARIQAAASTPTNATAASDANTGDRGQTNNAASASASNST
inactive: [1] 0.036 | [2] -0.003 | [3] -0.042 | [4] 0.029 | [5] -0.074

HIST2H2AA3 (UniProt Q6FI13)
inactive: [1] 0.017 | [2] 0 | [3] -0.111 | [4] 0.268 | [5] 0.277

GRB10 (UniProt Q13322)
Chain of UniProt Q13322 (Q13322 whole entry, looked up): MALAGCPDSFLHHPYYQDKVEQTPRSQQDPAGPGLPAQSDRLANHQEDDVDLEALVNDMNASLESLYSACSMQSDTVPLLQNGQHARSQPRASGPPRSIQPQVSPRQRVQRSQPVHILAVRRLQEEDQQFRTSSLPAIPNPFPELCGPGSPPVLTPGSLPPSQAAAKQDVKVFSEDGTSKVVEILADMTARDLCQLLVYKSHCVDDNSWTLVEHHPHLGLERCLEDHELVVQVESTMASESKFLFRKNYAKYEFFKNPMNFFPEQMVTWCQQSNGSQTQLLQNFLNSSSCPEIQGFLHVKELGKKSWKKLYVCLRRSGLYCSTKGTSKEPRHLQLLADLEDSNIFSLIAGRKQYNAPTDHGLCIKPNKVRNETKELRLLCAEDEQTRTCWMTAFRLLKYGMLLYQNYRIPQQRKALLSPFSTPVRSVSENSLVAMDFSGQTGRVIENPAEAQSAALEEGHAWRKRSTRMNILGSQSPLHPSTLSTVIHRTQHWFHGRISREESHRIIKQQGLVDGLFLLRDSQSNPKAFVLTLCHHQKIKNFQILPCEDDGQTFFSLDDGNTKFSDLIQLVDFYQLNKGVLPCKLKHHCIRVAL
inactive: [1] 0.03 | [2] 0.022 | [3] 0.024 | [4] 0.045 | [5] -0.078

INPP4A (UniProt Q96PE3)
inactive: [1] -0.079 | [2] 0.112 | [3] 0.027 | [4] 0.036 | [5] 0.017

ISCA1 isoform 2 (UniProt Q9BUE6)
Chain of UniProt Q9BUE6 (Q9BUE6 whole entry, looked up): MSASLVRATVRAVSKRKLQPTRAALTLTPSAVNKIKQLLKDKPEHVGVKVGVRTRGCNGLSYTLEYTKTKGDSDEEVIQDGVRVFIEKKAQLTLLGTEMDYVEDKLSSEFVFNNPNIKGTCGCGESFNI
inactive: [1] 0.005 | [2] -0.03 | [3] 0.016 | [4] -0.021 | [5] 0.099

HNRNPUL1 (UniProt Q9BUJ2)
Chain of UniProt Q9BUJ2 (Q9BUJ2 whole entry, looked up): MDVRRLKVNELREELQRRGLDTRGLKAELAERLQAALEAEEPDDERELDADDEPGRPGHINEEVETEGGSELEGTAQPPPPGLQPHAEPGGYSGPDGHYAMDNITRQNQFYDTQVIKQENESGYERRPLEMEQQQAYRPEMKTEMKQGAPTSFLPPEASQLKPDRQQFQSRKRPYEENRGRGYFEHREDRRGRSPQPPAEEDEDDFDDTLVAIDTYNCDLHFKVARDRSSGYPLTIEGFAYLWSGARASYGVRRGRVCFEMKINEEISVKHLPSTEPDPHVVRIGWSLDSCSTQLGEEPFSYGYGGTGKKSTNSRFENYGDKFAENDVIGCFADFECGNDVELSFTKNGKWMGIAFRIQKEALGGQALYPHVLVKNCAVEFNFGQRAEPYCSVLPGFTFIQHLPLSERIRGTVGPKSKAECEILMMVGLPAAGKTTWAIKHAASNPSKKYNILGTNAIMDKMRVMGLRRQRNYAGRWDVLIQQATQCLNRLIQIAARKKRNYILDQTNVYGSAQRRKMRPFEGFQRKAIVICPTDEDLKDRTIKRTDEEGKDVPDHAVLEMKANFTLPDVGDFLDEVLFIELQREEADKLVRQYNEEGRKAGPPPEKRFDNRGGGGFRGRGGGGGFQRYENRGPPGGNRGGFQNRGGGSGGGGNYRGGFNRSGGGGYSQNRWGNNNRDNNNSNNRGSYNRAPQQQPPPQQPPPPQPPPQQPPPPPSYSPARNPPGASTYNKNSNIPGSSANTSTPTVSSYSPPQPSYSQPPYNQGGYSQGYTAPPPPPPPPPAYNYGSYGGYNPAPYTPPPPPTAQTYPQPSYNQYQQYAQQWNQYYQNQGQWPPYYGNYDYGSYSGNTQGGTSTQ
inactive: [1] 0.043 | [2] -0.022 | [3] -0.028 | [4] -0.003 | [5] -0.006

HLCS (UniProt P50747)
Chain of UniProt P50747 (P50747 whole entry, looked up): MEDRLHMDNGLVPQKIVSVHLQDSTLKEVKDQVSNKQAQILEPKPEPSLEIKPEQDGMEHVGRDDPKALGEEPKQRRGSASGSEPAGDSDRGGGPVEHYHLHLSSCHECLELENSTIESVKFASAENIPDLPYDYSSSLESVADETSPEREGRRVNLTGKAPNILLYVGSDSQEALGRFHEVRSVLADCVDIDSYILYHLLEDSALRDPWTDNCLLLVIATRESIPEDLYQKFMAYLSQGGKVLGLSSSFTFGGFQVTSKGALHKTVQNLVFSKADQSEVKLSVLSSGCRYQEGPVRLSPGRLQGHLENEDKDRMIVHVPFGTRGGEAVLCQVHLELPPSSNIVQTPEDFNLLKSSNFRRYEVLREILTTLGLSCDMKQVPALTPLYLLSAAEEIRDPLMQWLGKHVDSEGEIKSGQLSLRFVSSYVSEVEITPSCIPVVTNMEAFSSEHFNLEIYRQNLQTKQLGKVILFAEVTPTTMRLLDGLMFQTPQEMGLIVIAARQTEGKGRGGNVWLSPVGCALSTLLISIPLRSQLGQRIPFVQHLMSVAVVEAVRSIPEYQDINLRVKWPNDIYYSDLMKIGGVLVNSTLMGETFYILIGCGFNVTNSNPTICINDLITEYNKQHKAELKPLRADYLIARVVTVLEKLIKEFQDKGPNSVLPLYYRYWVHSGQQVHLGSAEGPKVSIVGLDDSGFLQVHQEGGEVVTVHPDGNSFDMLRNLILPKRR
inactive: [1] -0.027 | [2] 0.027 | [3] 0.011 | [4] -0.006 | [5] 0.038
